Results on 40 molecules are retold here after PubChem BioAssay (Tox21).

Inconclusive results are not listed. Calls of active or inactive are those of the source. Calls come from the whole dose curve; as a rule, active = well fitted cell-killing curve with a large enough effect in the repeat runs; inconclusive = weak or mixed curves, or effect the other way; inactive = flat fitted curve, though single readings scatter.
% is set by controls: 0 for no effect and ±100 for the full control effect.

The assay can be described thus: qHTS RealTime-Glo MT Cell Viability Assay in HEK293 cells - 0 hour (AID 1224880). Note: top concentration of the series differs between compounds; nearly all actives have a fitted effect of over 45% in size. The settings on record: RealTime-Glo luminescence; series mostly up to 76.8 µM. The text has this:
U.S. Tox21 Program National Center for Advancing Translational Sciences [NCATS] NIH Chemical Genomics Center [NCGC] U.S. Environmental Protection Agency [EPA] National Institutes of Environmental Health Sciences [NIEHS] National Toxicology Program [NTP] U.S. Food and Drug Administration [FDA] Tox21 Assay Overview: Measure of cell viability is critical in the cell-base assay. Analysis of cell viability is necessary for the characterization of cell responses to cytotoxic drugs and environmental stress. A RealTime-Glo MT Cell Viability Assay to monitor cell viability in real time of continues cell culture during 40 hours of compound treatment was used to screen Tox21 10K library compounds in Hek293 cells. The RealTime-Glo MT Cell Viability Assay is a nonlytic, homogeneous, bioluminescent method to measure cell viability in real time using a simple, plate-based method. The assay involves adding NanoLuc luciferase and a cell-permeant prosubstrate to cells in culture. Viable cells reduce the proprietary prosubstrate to generate a substrate for NanoLuc luciferase. This substrate diffuses from cells into the surrounding culture medium, where it is rapidly used by the NanoLuc Enzyme to produce a luminescent signal. The signal correlates with the number of viable cells, making the assay well suited for cytotoxicity studies.
Tox21 Assay Protocol Summary: The mixture of Hek293 cell suspension and reagents were dispensed at 600cells/6 ul/well in 1536-well tissue culture treated black solid bottom plates using a Multidrop dispenser. After the assay plates were incubated at a 37 C/5% CO2 incubator for 5 hours, 23 nL of compounds dissolved in DMSO, positive and negative controls was transferred to the assay plate by a pintool work station. The plates were incubated at 37 C for 40 hours. The luminescence intensity were measured at 0h, 8h, 16h, 24h, 32h and 40h time points using ViewLux plate reader during compound treatment.
For `COC(=O)c1ccccc1CS(=O)(=O)NC(=O)Nc1nc(OC)cc(OC)n1`, the outcome was inactive.

Turning to `NCCOS(=O)(=O)O`, the result was inactive.

Take `CC(Cc1ccccc1)NCCCCl` (stereo not given): the call was inactive.

Consider `C[C@H](N)C(=O)c1ccccc1`, for which the molecule was called inactive.

In the case of `CON(C)C(=O)Nc1ccc(Br)cc1`, the result was inactive.

With `CCOC(=O)CCl`, the outcome was inactive.

Take `C#CC(C)(C)O`: the molecule was classed as inactive.

On to `O=C(Cl)/C=C/C(=O)Cl`, for which the call was inactive.

`C=CCN1CC[C@]23CCCC[C@H]2[C@H]1Cc1ccc(O)cc13`: the molecule was classed as inactive.

As for `CC(C)(O)C(Cl)(Cl)Cl`, the result was inactive.

As for `CCC1(CC)C(=O)C=CNC1=O`, the result was inactive.

Regarding `CN1C(=O)COc2c(C(=O)NC3CN4CCC3CC4)cc(Cl)cc21` (stereo not given), the call was inactive.

Consider `Cc1cc(OC(=O)N(C)C)nn1C(=O)N(C)C`, for which the result was inactive.

As to `CNC(=O)Oc1ccccc1C(C)C`, the outcome was inactive.

As for `CCCCCCC(=O)CCCCCC/C=C/C[C@@H](O)[C@H](O)[C@@](N)(CO)C(=O)O`, the activity change, negative = cytotoxicity is 3.85% [at 15.8 µM] (inactive).

For the molecule `C1CN2CCC1CC2`, the molecule was called inactive.

Consider `Cc1ccc(S(=O)(=O)N[C@@H](CCCCN)C(=O)CCl)cc1`, for which the call was inactive.

For `O=CCCl`, the result was inactive.

Turning to `CCCCS(=O)(=O)Cl`, the molecule was called inactive.

Consider `Cn1c(CCCC(=O)O)nc2cc(N(CCCl)CCCl)ccc21`, for which the result was inactive.

Consider `CC(C)(C)C(=O)Cl`, for which the molecule was classed as inactive.

In the case of `CN(C)C1CCCCC1`, the call was inactive.

With `CC(C)(N)Cc1ccc(Cl)cc1`, the call was inactive.

Take `C=C1C[C@@H]2[C@H](CC[C@]3(C)C(=O)CC[C@@H]23)[C@@]2(C)C=CC(=O)C=C12`: the outcome was inactive.

As to `CCOC(=O)C(SP(=S)(OC)OC)c1ccccc1` (stereo not given), the molecule was classed as inactive.

Regarding `ClC1=C(Cl)C2(Cl)C(CBr)CC1(Cl)C2(Cl)Cl` (stereo not given), the molecule was classed as inactive.

On to `O=S1(=O)OCCO1`, for which the molecule was called inactive.

Turning to `CC(C)[C@]12CC(=O)[C@H](C)[C@H]1C2`, the result was inactive.

Regarding `CCN(CC)C1CCCCC1`, the outcome was inactive.

On to `O=C1C2CC=CCC2C(=O)N1SC(Cl)(Cl)Cl` (stereo not given), for which the molecule was called inactive.

Turning to `COc1cc(CC(C)N)cc(OC)c1OC` (stereo not given), the outcome was inactive.

For `CCOP(=S)(OCC)SCCl`, the outcome was inactive.

As to `COP(=O)(O)OC`, the call was inactive.

In the case of `Cc1ccc(-c2nc3ccc(C)cn3c2CC(=O)N(C)C)cc1`, the call was inactive.

With `CC1N=C(N)OC1c1ccccc1` (stereo not given), the outcome was inactive.

Take `CCC(C)C(C)(COC(N)=O)COC(N)=O` (stereo not given): the molecule was classed as inactive.

With `BrCc1ccc(Br)cc1`, the result was inactive.

On to `CCCCCCC1CCOC1=O` (stereo not given), for which the outcome was inactive.

Turning to `ClCOCCl`, the outcome was inactive.

Turning to `Cc1ccc2c(c1)C1CN(C)CCC1N2` (stereo not given), the activity change, negative = cytotoxicity was -0.907% [at 15.8 µM] (inactive).
